The results in this text go back to PubChem BioAssay (Tox21).

The nature of assay [1]: qHTS assay to identify small molecule agonists of the sonic hedgehog signaling (Shh) pathway (AID 1259368).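 For activity change: NIH/3T3-derived 3T3Gli1-Luc cells carrying a stable Gli1-driven firefly luciferase reporter; series mostly up to about 92 µM; % is set by controls: 0 for no effect and ±100 for the full control effect.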 Note: nearly all actives have a fitted effect of over 15% in size. Note: potency is the fitted concentration of half-maximal effect. The method in brief:
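Read-out: firefly luciferase luminescence from a Gli1 response element reporter stably integrated in NIH/3T3-derived 3T3Gli1-Luc cells, measured 30 min at room temperature after reagent addition. Compound exposure lasted 24 hr at 37 C, 5% CO2.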
(Quantitative high-throughput screening tests each substance at several concentrations.)

Assay [2] is described as follows: qHTS assay to identify small molecule agonists of the estrogen receptor beta (ER-beta) signaling pathway - cell viability counter screen (AID 1259380; active = well fitted curve in the direction sought with a large enough effect in the repeat runs; an effect the other way counts as inactive or inconclusive; note: nearly all actives have a fitted effect of over 30% in size; note: potency is the fitted concentration of half-maximal effect). Summed up: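 Luminescence read-out (CellTiter-Glo, 30 min, room temp) taken in the same wells as the beta-lactamase reporter assay; ER-beta-UAS-bla HEK293T cells exposed to DMSO-dissolved compounds for 16 hr at 37C in 2% charcoal-stripped FBS medium.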

Assay [3] can be described thus: qHTS assay to identify small molecule antagonists of the estrogen receptor beta (ER-beta) signaling pathway - cell viability counter screen (AID 1259382; active = well fitted curve in the direction sought with a large enough effect in the repeat runs; an effect the other way counts as inactive or inconclusive; note: nearly all actives have a fitted effect of over 55% in size; note: potency is the fitted concentration of half-maximal effect). Summed up: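 Luminescent ATP read-out (CellTiter-Glo, 30 min, RT) taken in the same wells as the bla reporter assay. HEK293T ER-beta-UAS-bla cells in 2% charcoal-stripped FBS were exposed to compounds with 1nM E2 for 16 hr at 37C.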

Assay [4] deals with Estrogen receptor (Homo sapiens) (UniProt P03372). Briefly: qHTS assay to identify small molecule agonists of the estrogen receptor alpha (ER-alpha) signaling pathway in the presence of an antagonist (AID 1259383). For activation: top concentration of the series differs between compounds; % is set by controls: 0 for no effect and ±100 for the full control effect. Note: nearly all actives have a fitted effect of over 15% in size. Note: potency is the fitted concentration of half-maximal effect. The method in brief:
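Luciferase luminescence (ONE-Glo, 30min at room temperature) measured in VM7Luc4E2 cells after 22hr compound exposure at 15 concentrations, with 10.0nM ICI-182,780 final present; cells express endogenous ER-alpha and carry four EREs upstream of luciferase.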

Assay [5] in a line: qHTS assay to identify small molecule agonists or antagonists of the thyroid stimulating hormone receptor (TSHR) signaling pathway - wild type cell line counter screen (AID 1259384). Note: % is set by controls: 0 for no effect and ±100 for the full control effect. Summed up:
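Wild-type Hek293 cells, 800/well, 18 h at 37C, then compound with Ro20-1724 for 30 min RT. cAMP by HTRF (cAMP-d2/anti-cAMP cryptate), 1 h RT, fluorescence read. 15 concentrations, triplicates.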

The nature of assay [6]: qHTS assay to identify small molecule agonists of the androgen receptor (AR) signaling pathway in the presence of an antagonist - cell viability counter screen (AID 1259379; active = well fitted curve in the direction sought with a large enough effect in the repeat runs; an effect the other way counts as inactive or inconclusive; note: nearly all actives have a fitted effect of over 25% in size; note: potency is the fitted concentration of half-maximal effect). Summed up: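 Viability counter screen: CellTiter-Fluor fluorescence, measured in the same wells as the luciferase read-out. MDA-kb2 cells, 3,000/well, with nilutamide at 3.0uM final and compounds at 15 concentrations, 16 hr at 37C, 0% CO2.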

Assay [7] addresses Androgen receptor (Homo sapiens) (UniProt P10275). Briefly: qHTS assay to identify small molecule agonists of the androgen receptor (AR) signaling pathway in the presence of an antagonist (AID 1259381). Note: % is set by controls: 0 for no effect and ±100 for the full control effect; nearly all actives have a fitted effect of over 15% in size. Summed up: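 Luciferase read-out (ONE-Glo, 30min room temperature) in MDA-kb2 MMTV-reporter cells; agonist mode run in presence of AR antagonist nilutamide, 3.0uM final. Compounds tested as 15-point series, 16hr exposure at 37C, 0% CO2.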

Assay [8] addresses Estrogen receptor beta (Homo sapiens) (UniProt Q92731). Briefly: qHTS assay to identify small molecule antagonists of the estrogen receptor beta (ER-beta) signaling pathway (AID 1259378; active = well fitted inhibition curve with a large enough effect in the signal ratio in the repeat runs, not every such curve was filed as active; the % refers to the signal ratio; note: potency is the fitted concentration of half-maximal effect). Summed up:
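ER-beta-UAS-bla HEK293T cells in 2% charcoal-stripped FBS medium treated with compound plus 1nM final 17-beta-estradiol for 16 hr at 37C. Beta-lactamase reporter read by FRET substrate fluorescence after 2 hours at room temperature.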

Assay [9] in a line: qHTS assay to identify small molecule antagonists of the sonic hedgehog signaling (Shh) pathway (AID 1259369). Note: potency is the fitted concentration of half-maximal effect; nearly all actives have a fitted effect of over 45% in size. Summed up:
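Luminescence readout: firefly Luc under Gli1 response element in 3T3Gli1-Luc cells (NIH/3T3 clone). Antagonist mode, stimulation by conditioned medium; compound exposure 24hr at 37 C, 5% CO2.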

Assay [10] addresses Estrogen receptor beta (Homo sapiens) (UniProt Q92731). Briefly: qHTS assay to identify small molecule agonists of the estrogen receptor beta (ER-beta) signaling pathway (AID 1259377; active = well fitted activation curve with a large enough effect in the signal ratio in the repeat runs, not every such curve was filed as active; the % refers to the signal ratio; note: potency is the fitted concentration of half-maximal effect; for activation: % is set by controls: 0 for no effect and ±100 for the full control effect). The method in brief:
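In HEK293T cells bearing a UAS-beta-lactamase reporter under ER-beta control, DMSO-delivered compounds were incubated for 16 hr at 37C. Activity was detected as fluorescence 2 hours after LiveBLAzer B/G FRET substrate addition.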

Values without a mark were called inactive. Records with an inconclusive call do not appear. Activity calls are given as the source filed them. Unless noted, calls come from the whole dose curve.

Chain of Estrogen receptor (Homo sapiens) (P03372 whole entry, looked up): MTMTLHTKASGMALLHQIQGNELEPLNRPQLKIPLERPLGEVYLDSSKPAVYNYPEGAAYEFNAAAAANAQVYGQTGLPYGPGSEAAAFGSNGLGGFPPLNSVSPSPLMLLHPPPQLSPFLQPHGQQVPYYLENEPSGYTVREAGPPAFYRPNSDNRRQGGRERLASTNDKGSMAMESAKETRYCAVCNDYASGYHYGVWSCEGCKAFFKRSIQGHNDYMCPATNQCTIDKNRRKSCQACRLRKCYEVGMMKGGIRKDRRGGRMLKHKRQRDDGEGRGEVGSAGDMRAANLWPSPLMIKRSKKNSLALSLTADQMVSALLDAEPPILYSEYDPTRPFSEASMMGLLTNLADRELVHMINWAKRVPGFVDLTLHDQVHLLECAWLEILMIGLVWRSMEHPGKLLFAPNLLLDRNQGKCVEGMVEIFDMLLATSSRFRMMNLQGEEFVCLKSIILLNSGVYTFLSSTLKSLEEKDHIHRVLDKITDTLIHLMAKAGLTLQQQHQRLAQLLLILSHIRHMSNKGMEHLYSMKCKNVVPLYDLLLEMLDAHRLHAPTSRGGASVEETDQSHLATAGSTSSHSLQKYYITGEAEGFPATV
Chain of Estrogen receptor beta (Homo sapiens) (Q92731 whole entry, looked up): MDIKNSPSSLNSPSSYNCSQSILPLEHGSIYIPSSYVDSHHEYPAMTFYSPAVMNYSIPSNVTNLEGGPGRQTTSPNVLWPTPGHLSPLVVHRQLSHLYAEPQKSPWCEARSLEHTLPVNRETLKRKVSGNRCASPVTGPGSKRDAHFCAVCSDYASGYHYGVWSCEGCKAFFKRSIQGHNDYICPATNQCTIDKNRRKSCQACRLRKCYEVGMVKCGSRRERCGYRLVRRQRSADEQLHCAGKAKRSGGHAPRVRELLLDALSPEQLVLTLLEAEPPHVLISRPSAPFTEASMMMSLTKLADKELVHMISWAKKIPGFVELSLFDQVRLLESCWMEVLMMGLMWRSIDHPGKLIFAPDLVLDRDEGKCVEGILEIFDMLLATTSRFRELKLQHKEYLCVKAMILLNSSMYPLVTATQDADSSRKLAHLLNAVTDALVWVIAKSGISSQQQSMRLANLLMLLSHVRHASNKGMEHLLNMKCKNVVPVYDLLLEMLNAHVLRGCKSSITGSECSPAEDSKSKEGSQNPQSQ
Chain of Androgen receptor (Homo sapiens) (P10275 whole entry, looked up): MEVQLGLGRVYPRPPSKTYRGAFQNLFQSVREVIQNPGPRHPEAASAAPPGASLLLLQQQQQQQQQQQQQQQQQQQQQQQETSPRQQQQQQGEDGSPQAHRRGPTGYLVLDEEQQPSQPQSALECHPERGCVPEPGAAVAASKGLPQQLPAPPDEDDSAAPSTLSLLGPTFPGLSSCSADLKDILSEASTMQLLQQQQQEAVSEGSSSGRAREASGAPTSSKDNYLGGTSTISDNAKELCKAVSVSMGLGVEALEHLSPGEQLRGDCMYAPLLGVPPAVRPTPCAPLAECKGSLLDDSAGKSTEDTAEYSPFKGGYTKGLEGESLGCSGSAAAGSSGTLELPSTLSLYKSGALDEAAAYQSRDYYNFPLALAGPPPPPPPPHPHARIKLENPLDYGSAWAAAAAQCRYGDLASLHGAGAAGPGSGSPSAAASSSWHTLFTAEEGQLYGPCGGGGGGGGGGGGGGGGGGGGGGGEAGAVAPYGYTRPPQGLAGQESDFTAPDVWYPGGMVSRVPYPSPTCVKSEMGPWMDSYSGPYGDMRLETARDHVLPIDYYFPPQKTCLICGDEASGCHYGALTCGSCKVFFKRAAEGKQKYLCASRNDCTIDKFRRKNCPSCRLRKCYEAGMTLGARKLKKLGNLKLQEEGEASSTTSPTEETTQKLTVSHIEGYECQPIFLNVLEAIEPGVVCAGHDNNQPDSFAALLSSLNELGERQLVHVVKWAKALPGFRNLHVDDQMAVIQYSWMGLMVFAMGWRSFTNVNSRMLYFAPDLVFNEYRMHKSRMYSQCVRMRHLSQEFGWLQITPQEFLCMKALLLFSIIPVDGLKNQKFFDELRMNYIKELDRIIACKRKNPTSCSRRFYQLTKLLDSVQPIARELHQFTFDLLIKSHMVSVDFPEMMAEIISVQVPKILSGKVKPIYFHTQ

Consider `COc1ccccc1N1CCN(CCCCNC(=O)c2ccc(-c3ccc(C(C)=O)cc3)cc2)CC1`, for which the Potency entry in assay [1], in assay [2], in assay [3] and in assay [4] was “inactive” each time. Further, the molecule was called inactive in [5].
Turning to `CCCCCC[C@@H](O)C/C=C\CCCCCCCC(=O)OCC(O)CO` (stereo not given in full), the Potency result in assay [1], in assay [6], in assay [7] and in assay [4] was “inactive” in each case.
Regarding `CCC1CO1` (stereo not given), the Potency result in assay [1], in assay [8], in [6], in assay [2] and in [3] was “inactive” in each case. In addition, the outcome in assay [5] was inactive.
Consider `CCOC(=O)c1ccc(OCCN2C[C@H](O)[C@@H](O)[C@H](O)[C@H]2CO)cc1`, for which the Potency result in [1], in assay [6], in assay [2], in assay [3] and in [4] was “inactive” each time. The result in assay [5] was inactive.
For the molecule `O=c1cc(-c2ccccc2)oc2ccc3ccccc3c12`, the figures for the Potency in assay [9] and in [2] were 5.45 µM (active) and 24.3 µM (active), respectively. Also, the Potency result in assay [10], in assay [8] and in assay [6] was “inactive” each time. Also, in assay [5], the molecule was called inactive.
With `O=C(CCc1ccc(O)cc1)c1c(O)cc(O)cc1O`, the Potency result in assay [1], in [2], in assay [7] and in assay [3] was “inactive” throughout. Also, the Potency in assay [10] is 7.01 µM (active); in assay [4] it was 24.9 µM (active). The outcome in [5] was inactive.
`Cc1ccc2c(Br)cc(Br)c(O)c2n1`: the Potency entry in assay [10], in assay [6] and in assay [3] was “inactive” throughout. The Potency in assay [2] is 11.9 µM (active). Also, in [5], the result was inactive.
Regarding `Oc1c(I)cc(I)c2cccnc12`, the Potency entry in assay [3] is “inactive”. Besides, the outcome in assay [5] was inactive.
On to `COC(=O)CS`, for which the Potency result in assay [1], in assay [10], in assay [6], in assay [3] and in [4] was “inactive” each time. Moreover, the call in assay [5] was inactive.
In the case of `CN1CC(=O)N2[C@H](c3ccc4c(c3)OCO4)c3[nH]c4ccccc4c3C[C@@H]2C1=O`, the Potency result in assay [1], in assay [6], in assay [2], in assay [3] and in [4] was “inactive” throughout. In assay [5], the molecule was called inactive.
For the molecule `Cc1cc(O)ccc1O`, the Potency entry in assay [1] and in assay [10] was “inactive” each time. The Potency in assay [2] and in assay [3] was 61.8 µM (active) throughout.
For `Cc1cc(=O)c2c(O)c3c(O)cc(=O)c4c3c3c(cc(O)c1c23)C(C)(C)C=4O`, in assay [1], the activity change is -5.72% [at 18.9 µM, active compounds read high]. Also, the activation in [10] was -11.3% [at 19 µM]. In addition, the Potency in [6] is 1.46 µM (active). In assay [5], the cAMP activity change was 14.8% [at 18.9 µM].
On to `CC(C)C(O)(c1ccc(OC(F)(F)F)cc1)c1cncnc1` (stereo not given), for which the Potency entry in assay [1], in assay [6], in assay [2] and in [3] was “inactive” in each case. Further, in assay [5], the molecule was classed as inactive.
As for `COc1ccccc1Oc1c(NS(=O)(=O)c2ccc(C(C)(C)C)cc2)nc(-c2ncccn2)nc1OCCO`, the Potency entry in assay [1], in [6], in assay [3] and in assay [4] was “inactive” in each case. The outcome in [5] was inactive.
With `COC(=O)[C@H]1[C@H]2C[C@@H]3c4[nH]c5cc(OC)ccc5c4CCN3C[C@H]2C[C@@H](OC(=O)/C=C/c2ccc(O)c(OC)c2)[C@@H]1OC`, the Potency result in [1], in assay [10], in [7] and in assay [4] was “inactive” in each case. Also, the Potency in [2] was 8.41 µM (active). Besides, the call in assay [5] was inactive.
For the molecule `CN1C(=O)N(c2ccccc2Br)Cc2cnc(Nc3ccc4c(c3)OCC(CO)O4)nc21` (stereo not given), the Potency entry in assay [1] and in [4] was “inactive” in each case. Also, the values for the Potency in assay [6], in assay [2] and in assay [3] were 61.1 µM (active), 34.4 µM (active) and 38.6 µM (active), respectively. The result in [5] was inactive.
Turning to `CCOC(=O)[C@H](CCc1ccccc1)N[C@@H](C)C(=O)N(CC(=O)O)C1Cc2ccccc2C1`, the Potency result in [1], in assay [6] and in assay [4] was “inactive” each time. In addition, the Potency in assay [2] is 6.68 µM (active); in assay [3] it was 11.9 µM (active).
Consider `CN(C)CCC=C1c2ccccc2C=Cc2ccccc21`, for which the Potency result in assay [1] and in [4] was “inactive” throughout. Also, the Potency in [2] is 26.6 µM (active); in assay [3], 29.8 µM (active). In addition, in assay [5], the molecule was called inactive.
As for `C[C@@H](CN(C)C)CN1c2ccccc2Sc2ccccc21`, the Potency entry in assay [1], in assay [10] and in assay [4] was “inactive” throughout. For the same molecule, the results for the Potency in assay [2] and in assay [3] were 18.8 µM (active) and 21.1 µM (active), respectively.
In the case of `Cc1ccccc1N=C(N)Nc1ccccc1C`, the Potency result in assay [1], in assay [6], in assay [2] and in assay [3] was “inactive” in each case. Moreover, the molecule was called inactive in [5].
For the molecule `N#CCCN(CCO)CCO`, the Potency result in [1], in [6], in assay [2] and in assay [3] was “inactive” each time. Further, in [5], the molecule was classed as inactive.
Regarding `COc1cc(N)c(Cl)cc1C(=O)NC1CCN(CCCOc2ccc(F)cc2)CC1OC` (stereo not given), the Potency entry in assay [1], in [3] and in assay [4] was “inactive” in each case. Besides, the Potency in [2] was 5.96 µM (active). In [5], the result was inactive.
Take `O=C(/C=C/c1ccc(O)c(O)c1)O[C@@H]1C[C@@](OC(=O)/C=C/c2ccc(O)c(O)c2)(C(=O)O)C[C@@H](O)[C@@H]1O`: the Potency result in assay [1], in assay [6], in assay [2], in assay [3] and in [4] was “inactive” in each case. The result in [5] was inactive.
For the molecule `c1cc(N(CC2CO2)CC2CO2)ccc1Cc1ccc(N(CC2CO2)CC2CO2)cc1` (stereo not given), the Potency is 15.4 µM (active) in assay [9] and 27.3 µM (active) in [8]. In addition, the Potency entry in assay [2], in assay [7], in assay [3] and in [4] was “inactive” throughout. The molecule was classed as inactive in assay [5].
Regarding `C[C@H]1c2cccc(O)c2C(O)=C2C(=O)[C@]3(O)C(O)=C(C(N)=O)C(=O)[C@@H](N(C)C)[C@@H]3[C@@H](O)[C@@H]21`, the Potency result in assay [1], in assay [6], in assay [2], in assay [7] and in [3] was “inactive” each time.
Take `CC(CN(C)C)C(C)(O)Cc1ccc(Cl)cc1` (stereo not given): the Potency entry in assay [1], in assay [6], in [7], in assay [3] and in assay [4] was “inactive” in each case. Moreover, the result in [5] was inactive.
Consider `Nc1ccc(N=Nc2ccccc2)c(N)c1`, for which the Potency in assay [1] was 1.34 µM (active); in assay [6], 26.7 µM (active); in assay [2], 26.7 µM (active). Moreover, in assay [4], the Potency result is “inactive”.
As to `CC(C)c1nc(CN(C)C(=O)N[C@H](C(=O)N[C@@H](Cc2ccccc2)C[C@H](O)[C@H](Cc2ccccc2)NC(=O)OCc2cncs2)C(C)C)cs1`, the Potency result in assay [1] and in assay [6] was “inactive” each time. Besides, the figures for the Potency in assay [2] and in [3] were 15 µM (active) and 21.1 µM (active), respectively. The molecule was called inactive in [5].
As to `Cc1cc(O)c(C)c(C)c1O`, the Potency result in assay [1], in assay [6], in assay [2], in [7], in assay [3] and in [4] was “inactive” in each case.
Consider `O=[N+]([O-])c1ccc(O/N=C/c2cc(Br)c(O)c(Br)c2)c([N+](=O)[O-])c1`, for which the Potency result in assay [1], in [3] and in [4] was “inactive” each time. Also, in [6], the Potency was 48.3 µM (active). The molecule was called inactive in [5].
As for `CCCCCCCC/C=C\CCCCCCCCCCCC(=O)O`, the Potency entry in [1], in assay [6], in assay [2], in assay [7], in [3] and in assay [4] was “inactive” in each case.
For `CC1(C)[C@H](C(=O)O)N2C(=O)C[C@H]2S1(=O)=O`, the Potency entry in assay [1], in assay [6], in [2], in assay [3] and in [4] was “inactive” each time. Moreover, the Potency in [8] was 11.9 µM (active).
`CN1C(=O)OC(C)(C)C1=O`: the Potency result in assay [10], in [8], in assay [6], in assay [2], in [3] and in assay [4] was “inactive” in each case.
With `C/C=C\C/C=C/CCCCCCCCOC(C)=O`, the Potency entry in assay [1], in assay [6] and in assay [4] was “inactive” throughout. Moreover, the Potency in assay [2] is 61.1 µM (active). Further, the outcome in assay [5] was inactive.
